# Data from PubChem BioAssay (EPA / NIEHS).
# Results filed as inconclusive are left out. Calls of active or inactive are those of the source. Rule for the calls: active = hit-call score of the fitted dose curve at least 0.9, where 1 is the maximum; inconclusive = response in the unintended direction; inactive = score below 0.9.
# Experiment: ATG_GAL4_TRANS: Attagene TRANS-FACTORIAL HepG2 Assay for GAL4 (Internal Marker) (AID 2282976)
# Conditions: HepG2 Attagene TRANS GAL4 internal marker reporter
# Method: ATG_TRANS is a cell-based, multiplexed-readout assay that uses HepG2, a human liver cell line, with measurements taken at 24 hours after chemical dosing in a 24-well plate.ATG_GAL4_TRANS is one of 30 assay component(s) measured or calculated from the ATG_TRANS assay. It is designed to make measurements of mRNA induction, a form of inducible reporter, as detected with fluorescence intensity signals by Reverse transcription polymerase chain reaction (RT-PCR) and Capillary electrophoresis technology.Data from the assay component ATG_GAL4_TRANS was analyzed into 1 assay endpoint. This assay endpoint, ATG_GAL4_TRANS, was analyzed in the positive analysis fitting direction relative to DMSO as the negative control and baseline of activity. Using a type of inducible reporter, measures of mRNA for gain-of-signal activity can be used to understand the background control at the transcription factor-level as they relate to the gene . Furthermore, this assay endpoint can be referred to as a secondary readout, because this assay has produced multiple assay endpoints where this one serves a background control function. To generalize the intended target to other relatable targets, this assay endpoint is annotated to the background measurement intended target family, where the subfamily is baseline control.
# Human liver HepG2 cells are transiently transfected with multiple reporter transcription units (MRTUs) in 6-well plates using FuGene 6 reagent (Roche; 3 ml FuGene/1 mg DNA). The MRTU constructs are regulated by a cis-regulating element (promoter). […] A major difference between the CIS and TRANS system is that in CIS activities of endogenous TFs are measured, whereas the TRANS assay evaluates changes in activities of exogenous, chimeric NR-Gal4 proteins. […] At the end of 24 hour incubation, total RNA was isolated using TriZol reagent (Invitrogen). The isolated RNA is then reverse-transcribed using oligo(dT) primer and Mo-MLV reverse transcriptase (Invitrogen) with DNAse I (Ambion) treatment for 30 min. The one-tenth of the produced cDNA was amplified by PCR using Taq DNA polymerase (Invitrogen) and two reporter sequence-specific primers. The PCR products were fluorescently labeled by primer extension with 6-arboxyfluorescein (6-FAM) 5'-labeled reporter sequence-specific primer (2 min at 95 C, 20 s at 68 C and 10 min at 72 C) and these products were digested with 5U of HpaI (New England Biolabs) for 2h at 37 C. The fragments were purified using Qiaquick PCR columns (Qiagen), analyzed on an ABI 3130xL genetic analyzer (Applied Biosystems) with peak positions identified by using a set of X-rhodamine (ROX)-labeled MapMarker1000 molecular weight standards (BioVentures). The raw capillary electrophoresis data was processed using Attagraph software (Attagene).
row,Compound,outcome
1,CC(C)(O)c1coc(S(=O)(=O)NC(=O)Nc2c3c(cc4c2CCC4)CCC3)c1,inactive
2,CCC(C)(C)C(=O)O[C@H]1C[C@@H](C)C=C2C=C[C@H](C)[C@H](CC[C@@H]3C[C@@H](O)CC(=O)O3)[C@H]21,inactive
3,Clc1nc(Cl)c(Cl)c(Cl)c1Cl,inactive
4,CCOCCOCCOCCO,inactive
5,O=C(O)c1cccc(N(Cc2cccnc2)c2ccc(OC(F)F)c(OC(F)F)c2)c1,inactive
6,NC(=O)NO,inactive
7,C1N2CN3CN1CN(C2)C3,inactive
8,Nc1nc2ncc(CNc3ccc(C(=O)N[C@@H](CCC(=O)O)C(=O)O)cc3)nc2c(=O)[nH]1,inactive
9,CNS(=O)(=O)c1cc(C(=O)N2CCC(CCN3C4CCC3CC(n3c(C)nc5ccccc53)C4)(c3cccc(F)c3)CC2)c(Cl)cc1F (configuration not stated),inactive
10,CCn1nc(Cc2ccccc2)cc1C1CCN(C[C@H]2C[C@H](N(C)[C@@H](C(=O)O)C(C)C)C[C@@H]2c2cccc(F)c2)CC1,inactive
11,O=c1[nH]c2ccc(S(=O)CCN3CCC(Cc4ccc(F)cc4)CC3)cc2o1 (configuration not stated),inactive
12,CCOc1cccc(-n2cc(C(=O)N3CCN(c4cc(C(=O)O)c5ccccc5c4)CC3)nc2-c2ccc(C)cc2)c1,inactive
13,CC/C(=C\C(=N/O)C(N)=O)C(C)[N+](=O)[O-] (configuration not stated),inactive
14,CC(=O)OC[C@H]1O[C@@](COC(C)=O)(O[C@H]2O[C@H](COC(C)=O)[C@@H](OC(C)=O)[C@H](OC(C)=O)[C@H]2OC(C)=O)[C@@H](OC(C)=O)[C@@H]1OC(C)=O,inactive
15,CC(C)CCO,inactive
16,Oc1ccc2c(c1)-c1ccccc1C2,inactive

row,Compound,outcome
1,CNCc1ccc(NC(=O)c2c[nH]c3c2C(=O)CCC3)cc1,inactive
2,CC(C)CCCCCCOC(=O)c1ccc(C(=O)OCCCCCCC(C)C)c(C(=O)OCCCCCCC(C)C)c1,inactive
3,O=C(O)c1cccc(Oc2ccccc2)c1,inactive
4,CCCCC(CC)COC(=O)c1ccc(C(=O)OCC(CC)CCCC)cc1 (configuration not stated),inactive
5,CC(C)CCCCCCCOC(=O)CCCCC(=O)OCCCCCCCC(C)C,inactive
6,O=C(O)c1cc(N=Nc2ccc(S(=O)(=O)Nc3ccccn3)cc2)ccc1O,inactive
7,O=C1CCC(N2C(=O)c3ccccc3C2=O)C(=O)N1 (configuration not stated),inactive
8,CC(=O)c1ccc2c(c1)[C@H](NC(=O)c1ccc(F)cc1)[C@@H](O)C(C)(C)O2,inactive
9,CN(C)c1ccc(N=NS(=O)(=O)O)cc1,inactive
10,CCNc1ccccc1,inactive
11,CC(=O)OCCC(C)C,inactive
12,COCCOCCOCCOC,inactive
13,O=P(OC(CCl)CCl)(OC(CCl)CCl)OC(CCl)CCl,inactive
14,COc1ccc2sc(C(=O)Nc3nnn[nH]3)c(OC(C)C)c2c1,inactive
15,COC(=O)c1c(Cl)c(Cl)c(C(=O)OC)c(Cl)c1Cl,inactive
16,CCCCCCCCO,inactive
